Assay results: paper PMC11006913
Numbering of substitutions follows the chain as printed.

What was measured:
Assay in all cases: PBM; 200 nM protein, PBS
Conditions in all cases: dsDNA, one strand shown
[1] = target: T1, VENTX (Homo sapiens, UniProt O95231 78-163, R121Q)
T1 sequence: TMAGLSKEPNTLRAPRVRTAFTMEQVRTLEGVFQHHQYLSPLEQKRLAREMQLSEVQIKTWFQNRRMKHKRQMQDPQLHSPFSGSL

[2] = target: T2, VENTX (Homo sapiens, UniProt O95231 78-163)
T2 sequence: T1 sequence with Q44R

[3] = target: T3, VENTX (Homo sapiens, UniProt O95231 78-163, Y115F)
T3 sequence: T1 sequence with Y38F, Q44R

| Sequence | binding signal [1] | binding signal [2] | binding signal [3] |
| --- | --- | --- | --- |
| TACATATA | 9.51 upbm affinity estimate (log intensity, higher = more binding, comparable within an allelic series) | 9.59 upbm affinity estimate (log intensity, higher = more binding, comparable within an allelic series) | 9.49 upbm affinity estimate (log intensity, higher = more binding, comparable within an allelic series) |
| CACTGCGC | 8.04 upbm affinity estimate (log intensity, higher = more binding, comparable within an allelic series) | 8.14 upbm affinity estimate (log intensity, higher = more binding, comparable within an allelic series) | 8.18 upbm affinity estimate (log intensity, higher = more binding, comparable within an allelic series) |
| ACCGATTA | 11.5 upbm affinity estimate (log intensity, higher = more binding, comparable within an allelic series) | 12.9 upbm affinity estimate (log intensity, higher = more binding, comparable within an allelic series) | 11.5 upbm affinity estimate (log intensity, higher = more binding, comparable within an allelic series) |
| CTAATGGC | 12 upbm affinity estimate (log intensity, higher = more binding, comparable within an allelic series) | 12.7 upbm affinity estimate (log intensity, higher = more binding, comparable within an allelic series) | 11.8 upbm affinity estimate (log intensity, higher = more binding, comparable within an allelic series) |
| CATGGCGG | 7.95 upbm affinity estimate (log intensity, higher = more binding, comparable within an allelic series) | 7.8 upbm affinity estimate (log intensity, higher = more binding, comparable within an allelic series) | 7.87 upbm affinity estimate (log intensity, higher = more binding, comparable within an allelic series) |
| CTCGGACC | 8.07 upbm affinity estimate (log intensity, higher = more binding, comparable within an allelic series) | 8.13 upbm affinity estimate (log intensity, higher = more binding, comparable within an allelic series) | 8.15 upbm affinity estimate (log intensity, higher = more binding, comparable within an allelic series) |
| CCCCGTAC | 8.03 upbm affinity estimate (log intensity, higher = more binding, comparable within an allelic series) | 8.06 upbm affinity estimate (log intensity, higher = more binding, comparable within an allelic series) | 8.02 upbm affinity estimate (log intensity, higher = more binding, comparable within an allelic series) |
| CCAAATTA | 10.8 upbm affinity estimate (log intensity, higher = more binding, comparable within an allelic series) | 11.4 upbm affinity estimate (log intensity, higher = more binding, comparable within an allelic series) | 10.8 upbm affinity estimate (log intensity, higher = more binding, comparable within an allelic series) |
| GTCCACGA | 8.05 upbm affinity estimate (log intensity, higher = more binding, comparable within an allelic series) | 7.92 upbm affinity estimate (log intensity, higher = more binding, comparable within an allelic series) | 7.98 upbm affinity estimate (log intensity, higher = more binding, comparable within an allelic series) |
| CCGGGTGC | 8.11 upbm affinity estimate (log intensity, higher = more binding, comparable within an allelic series) | 8.38 upbm affinity estimate (log intensity, higher = more binding, comparable within an allelic series) | 8.21 upbm affinity estimate (log intensity, higher = more binding, comparable within an allelic series) |
| AATATTTG | 9.84 upbm affinity estimate (log intensity, higher = more binding, comparable within an allelic series) | 10 upbm affinity estimate (log intensity, higher = more binding, comparable within an allelic series) | 9.7 upbm affinity estimate (log intensity, higher = more binding, comparable within an allelic series) |
| CGAGACCG | 8.25 upbm affinity estimate (log intensity, higher = more binding, comparable within an allelic series) | 8.39 upbm affinity estimate (log intensity, higher = more binding, comparable within an allelic series) | 8.28 upbm affinity estimate (log intensity, higher = more binding, comparable within an allelic series) |
| GGTCGGGA | 8.05 upbm affinity estimate (log intensity, higher = more binding, comparable within an allelic series) | 8.36 upbm affinity estimate (log intensity, higher = more binding, comparable within an allelic series) | 8.02 upbm affinity estimate (log intensity, higher = more binding, comparable within an allelic series) |
| GCCGGCAC | 7.98 upbm affinity estimate (log intensity, higher = more binding, comparable within an allelic series) | 7.91 upbm affinity estimate (log intensity, higher = more binding, comparable within an allelic series) | 7.98 upbm affinity estimate (log intensity, higher = more binding, comparable within an allelic series) |
| ATTATGTC | 10.5 upbm affinity estimate (log intensity, higher = more binding, comparable within an allelic series) | 11 upbm affinity estimate (log intensity, higher = more binding, comparable within an allelic series) | 10.4 upbm affinity estimate (log intensity, higher = more binding, comparable within an allelic series) |
| ATCGATAA | 10.3 upbm affinity estimate (log intensity, higher = more binding, comparable within an allelic series) | 11 upbm affinity estimate (log intensity, higher = more binding, comparable within an allelic series) | 10.2 upbm affinity estimate (log intensity, higher = more binding, comparable within an allelic series) |
| CGGGCGCC | 8.04 upbm affinity estimate (log intensity, higher = more binding, comparable within an allelic series) | 8.22 upbm affinity estimate (log intensity, higher = more binding, comparable within an allelic series) | 8.23 upbm affinity estimate (log intensity, higher = more binding, comparable within an allelic series) |
| ATTAGTGG | 11.7 upbm affinity estimate (log intensity, higher = more binding, comparable within an allelic series) | 12.3 upbm affinity estimate (log intensity, higher = more binding, comparable within an allelic series) | 11.4 upbm affinity estimate (log intensity, higher = more binding, comparable within an allelic series) |
| GCTCCGCC | 8.31 upbm affinity estimate (log intensity, higher = more binding, comparable within an allelic series) | 8.4 upbm affinity estimate (log intensity, higher = more binding, comparable within an allelic series) | 8.22 upbm affinity estimate (log intensity, higher = more binding, comparable within an allelic series) |
| GCGCAGCA | 7.82 upbm affinity estimate (log intensity, higher = more binding, comparable within an allelic series) | 7.9 upbm affinity estimate (log intensity, higher = more binding, comparable within an allelic series) | 7.91 upbm affinity estimate (log intensity, higher = more binding, comparable within an allelic series) |
| GTTATTCA | 9.35 upbm affinity estimate (log intensity, higher = more binding, comparable within an allelic series) | 9.76 upbm affinity estimate (log intensity, higher = more binding, comparable within an allelic series) | 9.4 upbm affinity estimate (log intensity, higher = more binding, comparable within an allelic series) |
| CGATTAAC | 11.4 upbm affinity estimate (log intensity, higher = more binding, comparable within an allelic series) | 12.4 upbm affinity estimate (log intensity, higher = more binding, comparable within an allelic series) | 11.3 upbm affinity estimate (log intensity, higher = more binding, comparable within an allelic series) |
| ACCTATTA | 11.4 upbm affinity estimate (log intensity, higher = more binding, comparable within an allelic series) | 12 upbm affinity estimate (log intensity, higher = more binding, comparable within an allelic series) | 11.1 upbm affinity estimate (log intensity, higher = more binding, comparable within an allelic series) |
| CGATTAGC | 11.7 upbm affinity estimate (log intensity, higher = more binding, comparable within an allelic series) | 12.8 upbm affinity estimate (log intensity, higher = more binding, comparable within an allelic series) | 11.6 upbm affinity estimate (log intensity, higher = more binding, comparable within an allelic series) |
| CCGATTAA | 11.3 upbm affinity estimate (log intensity, higher = more binding, comparable within an allelic series) | 12.5 upbm affinity estimate (log intensity, higher = more binding, comparable within an allelic series) | 11.3 upbm affinity estimate (log intensity, higher = more binding, comparable within an allelic series) |
| AGCCCGGA | 8.11 upbm affinity estimate (log intensity, higher = more binding, comparable within an allelic series) | 7.92 upbm affinity estimate (log intensity, higher = more binding, comparable within an allelic series) | 8.12 upbm affinity estimate (log intensity, higher = more binding, comparable within an allelic series) |
| AATCCATT | 10.1 upbm affinity estimate (log intensity, higher = more binding, comparable within an allelic series) | 10.5 upbm affinity estimate (log intensity, higher = more binding, comparable within an allelic series) | 9.94 upbm affinity estimate (log intensity, higher = more binding, comparable within an allelic series) |
| CGATTAAG | 11.4 upbm affinity estimate (log intensity, higher = more binding, comparable within an allelic series) | 12.4 upbm affinity estimate (log intensity, higher = more binding, comparable within an allelic series) | 11.3 upbm affinity estimate (log intensity, higher = more binding, comparable within an allelic series) |
| AGCGATTA | 11.2 upbm affinity estimate (log intensity, higher = more binding, comparable within an allelic series) | 12.3 upbm affinity estimate (log intensity, higher = more binding, comparable within an allelic series) | 11.3 upbm affinity estimate (log intensity, higher = more binding, comparable within an allelic series) |
